Each structure is given as a SMILES string. Results filed as inconclusive are left out. Unmarked numbers belong to inactive results. Calls come from the whole dose curve. Numbered stars: 1 amine (or outer) side, 2 acyl side, 3 side chain; on linkers, the order of the positions; unused ones are H or OH. Bridge positions count the residues as written; N and C are the ends. Square brackets hold non-standard residues; d marks the D form. Peptide text beside a SMILES is read from it. * marks the point of attachment. ξ: configuration not given here. ΔAla(E,3-NHCONH2) = NC(=O)N/C=C(/N)C(=O)O; X1 = NC1=NCCC(C(N[*:1])C(=O)[*:2])N1; ξβ3hOrn = NCCCC(N)CC(=O)*; Dap = NC[CH](N)C(=O)O
% is set by controls: 0 for no effect and ±100 for the full control effect.

The test in a line: qHTS Assay for Lipid Storage Modulators (AID 1519). Conditions: Drosophila S3 cells, BODIPY lipid droplet/cell ratio, laser cytometry; at 57.5 µM (top of the series); cells loaded with oleic acid. The method, boiled down: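 Cells seeded at 5,000 per well were treated with compounds over a concentration series and loaded with oleic acid (400 uM, as added). Lipid droplet fluorescence (488 nm excitation, 500-530 nm channel) was read by laser-scanning cytometry and normalized to 20 uM Triacsin C.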
(In general: Quantitative high-throughput screening tests each substance at several concentrations.)
Consider `CC1CC[C@@]2(OC1)OC1CC3C4CC[C@H]5CC(O)CC[C@@]5(C)C4CC[C@]3(C)C1C2C` (stereo not given in full), for which the activity change, negative = inhibition was 2.03%.

`CC(=O)OCC(=O)[C@@]1(O)CCC2C3CCC4=CC(=O)CC[C@@]4(C)[C@]3(F)C(O)C[C@]21C` (stereo not given in full): the activity change, negative = inhibition was 4.35%. On to `CC(CCC(=O)O)C1CCC2C3CC(O)[C@@H]4CC(O)CC[C@]4(C)C3CC[C@@]12C` (stereo not given in full), for which the activity change, negative = inhibition is 6.93%. For the compound `CC1CCC(C(C)(C)O)CC2=C1CCC2C` (stereo not given), the activity change, negative = inhibition is 7.53%.

Take `NCCC(O)C(=O)NC1C[C@@H](N)[C@H](O[C@@H]2OC(CN)C(O)C(O)C2O)C(O)[C@H]1O[C@H]1OC(CO)C(O)C(N)C1O` (stereo not given in full): the activity change, negative = inhibition was 7.58%.

For `CC(C)CC(NC(=O)CN)C(=O)NC(Cc1ccccc1)C(=O)O` (stereo not drawn) (H-Gly-Leu-Phe-OH; configuration not given here), the activity change, negative = inhibition was 6.28%.

For `CC(=O)OC1CCC2(C)C(=CC=C3C2CCC2(C)C3CCC2C(C)/C=C/C(C)C(C)C)C1(C)C` (stereo not given), the activity change, negative = inhibition was 1.79%. Regarding `COc1cc2c3cc1Oc1cc(ccc1O)CC1c4c(cc(OC)c(O)c4Oc4ccc(cc4)CC3N(C)CC2)CC[N+]1(C)C` (stereo not given), the activity change, negative = inhibition was 4.12%. The result for `CCOC(=O)c1c(C)cc(O)c(C)c1O` reads 6.04%.

Consider `CC1(C)OC2C(CO)OC(n3cnc4c(=O)[nH]c(N)nc43)C2O1` (stereo not given), for which the activity change, negative = inhibition is 4.01%. `COc1ccc(-c2cc(=O)c3c(O)c(OC)c(OC)c(OC)c3o2)cc1`: the activity change, negative = inhibition is 5.49%. Regarding `NCCCC(N)CC(=O)NCC1NC(=O)C(CO)NC(=O)C(N)CNC(=O)C(C2CCN=C(N)N2)NC(=O)/C(=C\NC(N)=O)NC1=O` (stereo not drawn) (H-[Dap]S[Dap](ξβ3hOrn)[ΔAla(E,3-NHCONH2)][X1]; lactam 1-C; configuration not given here), the activity change, negative = inhibition is 2.39%. Regarding `COc1ccc(/C=C/c2cc(O)cc(O[C@H]3OC(CO)C(O)C(O)C3O)c2)cc1` (stereo not given in full), the activity change, negative = inhibition was 8.33%. The result for `CC(=O)OCC(=O)[C@]1(O)C(OC(C)=O)CC2C3CCC4=CC(=O)C=C[C@@]4(C)[C@]3(F)C(O)C[C@]21C` (stereo not given in full) reads 2.18%.

With `COc1ccc(C2OC3C(CO)OC(n4cnc5c(=O)[nH]c(N)nc54)C3O2)cc1` (stereo not given), the activity change, negative = inhibition is 1.28%. On to `C[C@@]12CCC(O)C[C@H]1CCc1ccccc12` (stereo not given in full), for which the activity change, negative = inhibition was 1.53%. With `CCOc1ccc(C(=O)c2ccc(OC)c(O)c2O)cc1`, the activity change, negative = inhibition was 7.45%. Regarding `CC(=O)NC(CC(=O)O)C(=O)NC(CCC(=O)O)C(=O)O` (stereo not drawn) (Ac-Asp-Glu-OH; configuration not given here), the activity change, negative = inhibition is 4.52%. Turning to `CC1CCC(C(C)C)[C@H](OC(=O)c2ccccc2)C1` (stereo not given in full), the activity change, negative = inhibition is 5.46%.

For the compound `CC(C(=O)O)C1CCC2C3CC=C4CC(O)CC[C@@]4(C)C3CC[C@]12C` (stereo not given in full), the activity change, negative = inhibition was 4.4%. In the case of `CC1(C)OC2C[C@](O)(C(N)=O)C[C@H](O)[C@H]2O1` (stereo not given in full), the activity change, negative = inhibition was 3.65%. As for `OCC1OC(n2cnc3c(NCc4ccco4)ncnc32)C(O)C1O` (stereo not given), the activity change, negative = inhibition is -0.247%. The result for `[N-]=[N+]=NCC1OC(n2cnc3c(=O)[nH]c(N)nc32)C(O)C1O` (stereo not given) reads 4.07%; that for `COc1ccc(-c2cc(=O)c3c(O)cc(O[C@@H]4OC(COC5OC(C)C(O)C(O)[C@@H]5O)C(O)C(O)C4O)cc3o2)cc1` (stereo not given in full), 5.1%. Regarding `CC(=O)C1CCC2C3CC=C4CC(O)CC[C@@]4(C)C3CC[C@]12C` (stereo not given in full), the activity change, negative = inhibition was 2.94%. For the compound `CC1CC[C@@]2(OC1)OC1CC3C4CC=C5CC(O)CC[C@@]5(C)C4CC[C@]3(C)C1C2C` (stereo not given in full), the activity change, negative = inhibition was 5.92%.

`CC1CCC(C(C)C)[C@H](O)C1` (stereo not given in full): the activity change, negative = inhibition was 8.01%. On to `CC(=O)OCC(=O)C1CCC2C3CC=C4CC(O)CC[C@@]4(C)C3CC[C@]12C` (stereo not given in full), for which the activity change, negative = inhibition is 8.84%.

As for `CCC1OC(=O)C(C)[C@@H](O[C@H]2C[C@@](C)(OC)C(O)C(C)O2)C(C)[C@@H](O[C@@H]2OC(C)CC(N(C)C)C2O)[C@](C)(O)CC(C)/C(=N\OCOCCOC)[C@H](C)C(O)[C@]1(C)O` (stereo not given in full), the activity change, negative = inhibition is 7.24%. For the compound `C/C=C1\C2C=C(C)C[C@@]1(N)c1ccc(=O)[nH]c1C2`, the activity change, negative = inhibition was 13.7%. As to `CC(C)(O)CCC(O)[C@@](C)(O)C1CC[C@]2(O)C3=CC(=O)C4CC(O)C(O)C[C@]4(C)C3CC[C@]12C` (stereo not given in full), the activity change, negative = inhibition was 2.72%. Regarding `C=C(C)C1CC=C(CO)CC1` (stereo not given), the activity change, negative = inhibition is 0.669%. `CC1CCC2(OC1)OC1CC3C4CC[C@@H]5CC(O)CC[C@@]5(C)C4CC(=O)[C@]3(C)C1C2C` (stereo not given in full): the activity change, negative = inhibition is 9.56%. The result for `CC(=O)NC1C(O)C[C@@](O)(C(=O)O)OC1[C@@H](O)C(O)CO` (stereo not given in full) reads 3.62%; that for `O=C(Cc1ccccc1)NO`, 4.41%; that for `CCC(C(N)=O)c1ccccc1` (stereo not given), 9.01%. The result for `CC1=C2C(O)C(=O)OC3CC4C(C)(C)C(=O)C=C[C@]4(C)C(CC1)[C@@]23C` (stereo not given in full) reads 3.51%; that for `O=C(O)c1cc2cc(Cl)ccc2[nH]1`, 4.59%; that for `CC(C)CC(N)C(=O)NC(C)C(=O)O` (stereo not given), 3.3%. The result for `NCC1CCCCC1CC(=O)O` (stereo not given) reads 5.88%.

The values are drawn from PubChem BioAssay (NCATS).
